# Results reported in PubChem BioAssay AID1347120 (National Center for Advancing Translational Sciences (NCATS), 2019).
# Hit rate of the full screen: of about 390,000 compounds, about 930 (0.24%) were called active. Another 5% or so got no clear call; they are omitted. This excerpt belongs to a sample that is enriched for actives. A number with no mark means an inactive call. The call rests on the fitted dose curve; in most records, active means well fitted activation curve with a large enough effect; inconclusive means small, poorly fitted or top-dose-only effect; inactive means no such curve, though single readings can be large or run the other way.
# Experiment: qHTS for Suppressors of FUS Proteinopathy: Primary screen using FUS-linked yeast assay; further: nearly all actives have a fitted effect of over 55% in size;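 on growth rescue (activation): plate controls were DMSO vehicle for no effect and reference control for full effect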
# Conditions: S. cerevisiae FUS-expressing, OD600, 24 h; Potency: growth rescue; series mostly up to 76.6 µM; growth rescue (activation): at the top concentration
# From the text: Several widespread neurodegenerative diseases, including Alzheimer disease, Huntington disease, Frontotemporal Lobar Degeneration (FTLD) and Amyotrophic Lateral Sclerosis (ALS), share a common pathological feature, namely accumulation of specific protein aggregates in diseased tissue. These diseases which is associated with protein misfolding (proteinopathies) have become increasingly problematic as the population ages and life expectancies are extended. Most proteinopathies are currently incurable, a situation confounded by the fact that the basis of neurodegeneration is generally poorly understood. There exists urgent and significant need to find therapeutics that can inhibit the toxicity associated with protein aggregation. A novel approach to understand the underlying mechanisms of neurodegenerative diseases has recently emerged in which the disease conditions are modeled in the yeast (Saccharomyces cerevisiae), a tractable eukaryotic organism with conserved protein quality control mechanisms. Yeast offers quick and reliable genetic manipulations and can be easily tailored to high-throughput screening (HTS).
# For this project, a yeast model of the FUS proteinopathies (a spectrum of neurodegenerative diseases that include ALS and a subtype of FTLD) was generated and employed. The cytoplasmic accumulation of the DNA/RNA-binding protein FUS (also known as TLS) is causative to both familial and sporadic forms of ALS and FTLD. This yeast model recapitulates neuronal pathology by showing severe cytotoxicity associated with cytoplasmic accumulation of FUS aggregates and a specific interaction between FUS and TDP-43, another ALS-associated protein. […] Specifically, the cellular accumulation of misfolded FUS that disrupts RNA homeostasis in both yeast and higher eukaryotes. This model was validated to be suitable for quantitative HTS (qHTS) use for finding genetic or chemical factors that restore growth. […] Identified compounds that inhibits FUS-yeast toxicity is flagged, re-acquired, and validated for further investigation and optimization.
# NIH Chemical Genomics Center [NCGC]
# NIH Molecular Libraries Probe Production Centers Network [MLPCN]
# Assay Submitter (PI): Frank Shewmaker PhD, Uniformed Services University of the Health Sciences
# Compound CP55940 was used as the positive control. Column 1 was treated with CP55940 titration from 92uM (final concentration, 1:2 dilution), while Column 2 was treated with top dose 92uM. Columns 3 and 4 were treated with DMSO only as negative control to assess background and noise signal.
# Four hundred fifty microliter of cultured yeast (in 20mL rich medium) provided by Dr. Shewmaker lab was incubated at 30C at 99% humidity for 3hr. The culture was then spun down at 4000rpm for 5min and the cell pellet was resuspended in 2mL of Sdmin Media + ALU(330) + 2.5% Raffinose. One hundred microliter of the suspension was added to 900uL of water and OD of the solution was obtained. Twenty mL of responding medium (provided by Shewmaker lab) + 2.5% raffinose was added to ensure cell density of 0.1; the solution was incubated overnight. Working cell solution (FUS-yeast in Sdmi + Sdmi + 1X ALU + 2% galactose media) was prepared (final OD at 0.005) and 3uL was dispensed in a 1536-well Aurora high based clear bottom assay plates. Controls and library compounds (at various final concentrations from 40uM to 0.32uM) were added using a 1536-well pin array using the Kalypsys pin-tool. The plates were then incubated for 24hrs in a cell-culture incubator (30C; 99% humidity). Absorbance at 600nm was then read using the PerkinElmer ViewLux plate reader.
# Potency means the concentration at half of the fitted maximal effect.
Compound,growth rescue (activation) [%],Potency
Cc1c(Cl)cccc1NC(=O)Cn1cc(C(=O)c2cccs2)c2ccccc21,-1.82,
Cc1ccc(NC(=O)CSc2nc3ccccc3c3nc(CCn4cncc4C)nn23)cc1F,20.8,
COc1ccccc1-c1cc2nc(NCc3cccc(Cl)c3)ccn2n1,33.9,
CC(C)Cc1ccc(-c2cc3nc(NCc4cccc(Cl)c4)ccn3n2)cc1,-4.06,
COC(=O)c1ccccc1NC(=O)c1ccc2c(=O)n3c(nc2c1)CCCCC3,16.4,
CCN(CCCNC(=O)c1cc2c(=O)n(CC)c3ccccc3c2s1)Cc1ccccc1,6.37,
O=C(c1ccc(C(F)(F)F)cc1)N1CCC(c2nc(-c3ccc(S(=O)(=O)N4CCCC4)cc3)no2)CC1,6.21,
C#CCOCCOCCOCCNc1nc(N2CCOCC2)nc(N2CCN(C(=O)[C@H](Cc3ccc(O)cc3)n3cc(CCO)nn3)CC2)n1,-3.33,
Cc1ccc(Cl)cc1N(C)C(=O)C1CCCN(c2ncnc3onc(-c4ccc(F)cc4)c23)C1 (stereo not given),5.26,
COc1ccc(OCCCn2c(C)nc3cc(C)c(C)cc32)cc1,25.3,
Cc1c(Cl)cccc1NC(=O)C(=O)NCCc1csc2nc(-c3ccccc3F)nn12,22.4,
O=C1N[C@@H](c2ccccc2)COC(=O)[C@H](Cc2ccc(F)cc2)C/C=C\C[C@@H]1CC(=O)N(CCO)Cc1ccccc1,,22.4 µM (active)
O=C(Nc1c(C(=O)N2CCN(c3ccc(F)cc3)CC2)oc2ccccc12)c1ccco1,38.7,
CCCn1c(C)cc(/C=C(\C#N)C(=O)OCC(=O)Nc2cc(OC)c(OC)c(OC)c2)c1C,23.6,
CCOC(=O)C1=C(C)NC(SC)=NC1c1ccccc1 (stereo not given),25.4,
Cc1ccc(C)c(N2CCN(CCCNC(=O)Nc3ccc(Cl)cc3)CC2)c1,20.1,
COc1ccc(S(=O)(=O)N(C)C[C@H]2Oc3c(NC(=O)Nc4ccc5c(c4)OCO5)cccc3C(=O)N([C@H](C)CO)C[C@@H]2C)cc1,,25.1 µM (active)
Cc1ccc(NC(=O)c2nc(S(=O)(=O)Cc3cccc(C)c3)ncc2Cl)cc1,-17.7,
CCOC(=O)N1CCC(NC(=O)c2cnn(-c3cccc(C)c3)c2C2CCN(C(=O)OC(C)(C)C)CC2)CC1,18.5,
COc1ccc(CCNC(=O)c2nn(C)c3c2CSc2ccccc2-3)cc1OC,12.3,
CCOC(=O)N1CCN(C(=O)C[C@H]2C[C@@]3(C(=O)OC)C(=C[C@H](C(C)(C)C)O[C@@H]3C)N(Cc3ccc(Cl)cc3Cl)C2=O)CC1,,6.31 µM (active)
COc1ccc(-c2cn3c(n2)sc2cc(C(=O)Nc4ccc(F)cc4)ccc23)cc1,0.0987,
Cc1cccc(CSc2nc3ccncc3n2CC(=O)N(C)C2CCCCC2)c1,11.2,

Compound,growth rescue (activation) [%],Potency
O=C(CSc1nc2nccnc2c(=O)n1CCc1c[nH]c2ccccc12)Nc1ccccc1F,-9.63,
Cc1ccccc1C(=O)Nc1nnc(S(=O)(=O)N(C)c2ccc(Cl)cc2)s1,-9.93,
CCN(CCCNC(=O)c1cc(Nc2ccc(OC)cc2)nc2ccccc12)c1cccc(C)c1,2.94,
CCOc1ccc(Nc2c(S(=O)(=O)c3ccccc3)cnc3ccccc23)cc1,43.5,
Cc1ccc(CN2C(=O)SC(Nc3ccccc3)C2=O)cc1 (stereo not given),-7.07,
Cc1c(NC(=O)Cc2ccccc2)cccc1-c1nc2cccnc2s1,24,
CCN(Cc1ccccc1)S(=O)(=O)c1ccc2c(c1)CCCN2C(C)=O,17.6,
CCc1ccccc1NC(=O)CSc1nnc(-c2ccccc2)c(-c2ccccc2)n1,31.2,
COc1ccc(C2=NN(C(=O)CSc3nc(=O)n4ccc(C)cc4n3)C(c3ccc(C)cc3)C2)cc1 (stereo not given),-24.8,
CC(C)(C)OC(=O)C[C@@H]1C/C=C\C[C@@H](CC(=O)N[C@H](CO)Cc2ccccc2)C(=O)NC[C@@H](c2ccccc2)OC1=O,25.1,
CCOc1cc(C2C(C(=O)c3ccco3)=C(O)C(=O)N2Cc2ccccc2)ccc1O (stereo not given),11,
NS(=O)(=O)c1ccc(CCNC(=O)CCCCCn2c(=O)[nH]c3ccccc3c2=O)cc1,8.38,
CCOC(=O)N1CCN(S(=O)(=O)c2cc(Br)cc3c2N(C(=O)C2CC2)CC3)CC1,1.43,
CCCCCN(C(=O)CCC(=O)OCC(=O)NCc1ccc(OC)cc1)c1c(N)n(CCCC)c(=O)[nH]c1=O,40.8,
COC(=O)[C@]12C[C@H](CC(=O)NCc3cccc4ccccc34)C(=O)N(CCc3ccc(OC)c(OC)c3)C1=C[C@H](C1CCCC1)O[C@@H]2C,,12.6 µM (active)
CC(C)Cn1c(CN(Cc2ccccc2)Cc2ccccc2)nc2c1c(=O)n(C)c(=O)n2C,,31.6 µM (active)
CCCn1c2ccccc2c2cnn(CC(=O)NCC3CCN(Cc4ccc(C)cc4)CC3)c(=O)c21,-0.459,
CC(C)c1ccc(S(=O)(=O)Nc2ccc(O)c(Sc3nc4ccccc4s3)c2)cc1,30.6,
Cc1ccc(Cl)cc1NC(=O)CCC(=O)N1CC(C)Sc2ccccc21 (stereo not given),43.6,
O=C(CN1CCOCC1)Nc1ccccc1,,25.1 µM (active)
Cc1cccc(Cn2c(SCc3ccc(C(=O)N4CCC(C)CC4)cc3)nc3ccncc32)c1,22.7,
CC1C(=O)Nc2ccc(S(=O)(=O)N3CCN(c4ccccc4F)CC3)cc2NC1=O (stereo not given),-20,
